Values joined by “and” are separate entries in the source; they are usually repeats but may differ in a detail not shown here. Equal entries are not always repeated. Records with an inconclusive call do not appear. More than one record can exist for a structure, and the calls need not agree. Active and inactive are the calls of the source. How the source made its calls: active means hit-call score of the fitted dose curve at least 0.9, where 1 is the maximum; inconclusive means response in the unintended direction; inactive means score below 0.9.
Legend:
[1] = test system: turtle Estrogen Receptor (ERa), gene 101933533; test: ATG_trERa_XSP2: Attagene TRANS-FACTORIAL Multi-Species (XSP2) HepG2 Assay for turtle Estrogen Receptor (ERa) (AID 2283812);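 further: human HepG2 liver cells transiently expressing turtle ERa-Gal4 chimeric receptor; actives raise reporter signal above DMSO so AC50 reflects agonist activity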
Summary of the method: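 HepG2 cells transiently transfected with GAL4-UAS reporter units expressing turtle ERa-Gal4 chimera. Reporter mRNA measured after 24 h dosing by RT-PCR, fluorescent labelling and capillary electrophoresis; gain of signal fitted versus DMSO.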

[2] = biological target: Estrogen receptor beta (Homo sapiens) (UniProt Q92731); test: ATG_hERb_XSP2: Attagene TRANS-FACTORIAL Multi-Species (XSP2) HepG2 Assay for human Estrogen Receptor (ERb) (AID 2283813);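 further: actives raise reporter mRNA above DMSO so AC50 reflects agonist induction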
Sequence of Estrogen receptor beta (Homo sapiens) (Q92731 whole entry, looked up, the tested form may be a part): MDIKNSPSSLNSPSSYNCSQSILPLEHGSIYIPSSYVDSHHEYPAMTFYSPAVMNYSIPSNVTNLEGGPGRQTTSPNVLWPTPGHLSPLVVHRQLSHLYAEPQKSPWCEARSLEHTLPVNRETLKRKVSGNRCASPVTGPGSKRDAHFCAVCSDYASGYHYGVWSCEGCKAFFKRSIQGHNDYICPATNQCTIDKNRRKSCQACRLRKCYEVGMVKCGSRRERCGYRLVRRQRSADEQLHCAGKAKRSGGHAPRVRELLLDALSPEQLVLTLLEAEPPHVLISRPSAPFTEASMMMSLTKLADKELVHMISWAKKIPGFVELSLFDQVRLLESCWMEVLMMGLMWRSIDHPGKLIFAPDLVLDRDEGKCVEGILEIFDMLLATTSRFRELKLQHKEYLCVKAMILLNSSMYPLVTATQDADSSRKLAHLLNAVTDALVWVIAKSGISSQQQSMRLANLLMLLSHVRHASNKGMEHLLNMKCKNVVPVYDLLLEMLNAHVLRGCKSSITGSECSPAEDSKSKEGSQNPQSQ
Summary of the method: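 HepG2 cells transiently transfected with GAL4-UAS reporter units and chimeric human ERb-Gal4, 24 h exposure. Reporter mRNA quantified by RT-PCR with FAM labelling, HpaI digestion and capillary electrophoresis; gain of signal versus DMSO.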

[3] = biological target: GAL4 Transcription Factor (Internal Marker), GAL4 (gene 855828) (UniProt P04386); test: ATG_GAL4_XSP2: Attagene TRANS-FACTORIAL Multi-Species (XSP2) HepG2 Assay for GAL4 Transcription Factor (Internal Marker) (AID 2283814);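 further: GAL4 reporter mRNA background control in MRTU transfected cells not a receptor target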
Sequence of GAL4 Transcription Factor (Internal Marker), GAL4 (gene 855828) (P04386 whole entry, looked up, the tested form may be a part): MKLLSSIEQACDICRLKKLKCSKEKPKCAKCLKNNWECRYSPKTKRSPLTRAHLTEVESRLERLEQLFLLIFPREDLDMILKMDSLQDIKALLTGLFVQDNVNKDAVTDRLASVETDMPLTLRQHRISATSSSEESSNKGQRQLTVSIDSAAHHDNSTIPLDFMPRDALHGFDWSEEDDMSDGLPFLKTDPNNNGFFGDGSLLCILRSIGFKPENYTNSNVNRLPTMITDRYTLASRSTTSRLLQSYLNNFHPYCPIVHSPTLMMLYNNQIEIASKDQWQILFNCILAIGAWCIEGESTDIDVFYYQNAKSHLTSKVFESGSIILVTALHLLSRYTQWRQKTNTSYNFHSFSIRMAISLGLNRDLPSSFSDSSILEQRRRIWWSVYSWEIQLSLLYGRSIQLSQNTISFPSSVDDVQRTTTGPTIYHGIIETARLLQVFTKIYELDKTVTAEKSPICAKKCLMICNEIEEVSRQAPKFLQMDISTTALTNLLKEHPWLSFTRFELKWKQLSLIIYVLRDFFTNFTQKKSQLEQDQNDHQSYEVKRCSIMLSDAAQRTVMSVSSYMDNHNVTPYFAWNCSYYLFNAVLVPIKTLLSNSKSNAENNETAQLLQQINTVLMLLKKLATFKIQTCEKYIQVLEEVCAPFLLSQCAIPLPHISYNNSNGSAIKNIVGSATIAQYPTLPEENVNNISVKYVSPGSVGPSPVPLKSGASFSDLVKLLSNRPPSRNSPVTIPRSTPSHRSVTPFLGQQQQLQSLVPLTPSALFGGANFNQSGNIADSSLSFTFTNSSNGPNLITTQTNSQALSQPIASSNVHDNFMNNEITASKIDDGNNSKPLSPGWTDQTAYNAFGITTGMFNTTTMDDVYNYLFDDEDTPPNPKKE
Summary of the method: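 HepG2 cells transiently transfected with GAL4-UAS reporter units, stimulated with 3 nM 6-alpha-fluorotestosterone plus 1.5 nM norgestrel, dosed 24 h. Reporter mRNA by RT-PCR/capillary electrophoresis; gain-of-signal fit versus DMSO, background control.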

[4] = biological target: zebrafish Estrogen Receptor (ER1), esr1 (gene 259252) (UniProt P57717); test: ATG_zfER1_XSP2: Attagene TRANS-FACTORIAL Multi-Species (XSP2) HepG2 Assay for zebrafish Estrogen Receptor (ER1) (AID 2283816)
Sequence of zebrafish Estrogen Receptor (ER1), esr1 (gene 259252) (P57717 whole entry, looked up, the tested form may be a part): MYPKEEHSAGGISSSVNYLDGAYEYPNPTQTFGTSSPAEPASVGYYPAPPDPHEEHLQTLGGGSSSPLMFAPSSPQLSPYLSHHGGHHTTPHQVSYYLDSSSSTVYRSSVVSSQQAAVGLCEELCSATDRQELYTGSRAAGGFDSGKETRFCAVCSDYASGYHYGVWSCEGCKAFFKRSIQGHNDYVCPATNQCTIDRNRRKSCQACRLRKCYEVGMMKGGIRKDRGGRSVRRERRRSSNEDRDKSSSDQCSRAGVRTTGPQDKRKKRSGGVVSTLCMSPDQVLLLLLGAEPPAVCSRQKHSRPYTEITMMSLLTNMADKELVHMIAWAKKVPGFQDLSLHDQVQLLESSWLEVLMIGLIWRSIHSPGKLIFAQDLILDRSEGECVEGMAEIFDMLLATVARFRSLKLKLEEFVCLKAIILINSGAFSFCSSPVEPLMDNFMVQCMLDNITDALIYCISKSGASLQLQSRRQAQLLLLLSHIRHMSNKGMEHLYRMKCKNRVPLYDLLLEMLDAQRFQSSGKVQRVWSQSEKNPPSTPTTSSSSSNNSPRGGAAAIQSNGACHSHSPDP
Summary of the method: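 HepG2 cells transiently transfected with a GAL4-UAS reporter and a chimeric zebrafish ER1-Gal4 construct, dosed 24 h. Reporter mRNA quantified by RT-PCR, labelling, HpaI digestion and capillary electrophoresis, relative to DMSO.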

[5] = biological target: chicken Estrogen Receptor (ERa), ESR1 (gene 396099) (UniProt P06212); test: ATG_chERa_XSP2: Attagene TRANS-FACTORIAL Multi-Species (XSP2) HepG2 Assay for chicken Estrogen Receptor (ERa) (AID 2283817);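 further: actives raise reporter signal above DMSO so AC50 reflects ER activation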
Sequence of chicken Estrogen Receptor (ERa), ESR1 (gene 396099) (P06212 whole entry, looked up, the tested form may be a part): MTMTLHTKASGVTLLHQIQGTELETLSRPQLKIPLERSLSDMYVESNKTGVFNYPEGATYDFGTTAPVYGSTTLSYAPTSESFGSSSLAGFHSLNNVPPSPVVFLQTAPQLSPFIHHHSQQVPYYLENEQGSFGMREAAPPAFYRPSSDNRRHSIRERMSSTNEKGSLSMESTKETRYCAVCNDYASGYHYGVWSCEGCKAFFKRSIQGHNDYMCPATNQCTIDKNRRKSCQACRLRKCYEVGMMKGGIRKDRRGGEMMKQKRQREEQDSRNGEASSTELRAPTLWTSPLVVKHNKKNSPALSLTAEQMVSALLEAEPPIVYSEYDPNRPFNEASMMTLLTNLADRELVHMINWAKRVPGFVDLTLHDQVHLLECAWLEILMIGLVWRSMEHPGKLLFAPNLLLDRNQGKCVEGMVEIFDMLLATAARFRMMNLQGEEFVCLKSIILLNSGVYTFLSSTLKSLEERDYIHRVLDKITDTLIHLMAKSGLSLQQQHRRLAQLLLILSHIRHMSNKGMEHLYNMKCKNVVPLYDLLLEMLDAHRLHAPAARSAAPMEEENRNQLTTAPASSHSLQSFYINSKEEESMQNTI
Summary of the method: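 Transient MRTU transfection of HepG2 → 24 h chemical dosing → TriZol RNA, oligo(dT) RT → PCR, 6-FAM primer extension, HpaI digest → CE quantitation of chicken ERa-Gal4-driven reporter mRNA. Positive direction vs DMSO.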

[6] = test system: zebrafish Estrogen Receptor (ER2a), gene 317734; test: ATG_zfER2a_XSP2: Attagene TRANS-FACTORIAL Multi-Species (XSP2) HepG2 Assay for zebrafish Estrogen Receptor (ER2a) (AID 2283818);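 further: hits raise reporter mRNA so AC50 reflects activation of zebrafish ER2a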
Summary of the method: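 HepG2 cells transiently transfected with GAL4-UAS reporter units and chimeric zebrafish ER2a-Gal4, exposed 24 h; medium contains 3 nM 6-alpha-fluorotestosterone and 1.5 nM norgestrel. Reporter mRNA quantified by RT-PCR, HpaI digestion, capillary electrophoresis; gain versus DMSO.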

[7] = biological target: frog Thyroid hormone Receptor alpha (TRa), thra-a (gene 397942) (UniProt P15204); test: ATG_frTRa_XSP1: Attagene TRANS-FACTORIAL Multi-Species (XSP1) HepG2 Assay for frog Thyroid hormone Receptor alpha (TRa) (AID 2283804)
Sequence of frog Thyroid hormone Receptor alpha (TRa), thra-a (gene 397942) (P15204 whole entry, looked up, the tested form may be a part): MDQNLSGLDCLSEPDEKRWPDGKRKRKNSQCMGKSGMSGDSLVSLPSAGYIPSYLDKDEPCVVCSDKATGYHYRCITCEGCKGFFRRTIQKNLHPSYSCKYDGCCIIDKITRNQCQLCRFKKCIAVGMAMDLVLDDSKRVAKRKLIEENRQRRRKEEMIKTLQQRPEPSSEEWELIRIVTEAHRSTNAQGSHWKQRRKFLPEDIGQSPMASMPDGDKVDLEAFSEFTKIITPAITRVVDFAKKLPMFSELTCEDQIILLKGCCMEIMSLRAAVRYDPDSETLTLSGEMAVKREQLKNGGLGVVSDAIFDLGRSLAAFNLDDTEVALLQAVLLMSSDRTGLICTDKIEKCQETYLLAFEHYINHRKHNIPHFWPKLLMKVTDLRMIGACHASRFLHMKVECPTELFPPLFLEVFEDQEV
Summary of the method: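 HepG2 cells transiently transfected with frog TRa-GAL4 chimeric reporter units, dosed 24 hr with 3 nM 6-alpha-fluorotestosterone present; reporter mRNA quantified by RT-PCR, fluorescent labelling and capillary electrophoresis, gain of signal versus DMSO.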

[8] = test system: turtle Thyroid Hormone Receptor, alpha (TRa), gene 101949057; test: ATG_trTRa_XSP1: Attagene TRANS-FACTORIAL Multi-Species (XSP1) HepG2 Assay for turtle Thyroid Hormone Receptor, alpha (TRa) (AID 2283806)
Summary of the method: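 HepG2 cells transiently transfected with GAL4-UAS reporter units and chimeric receptor-Gal4 constructs, with 3 nM 6-alpha-fluorotestosterone present. Reporter mRNA was quantified 24 h after dosing by RT-PCR, 6-FAM labelling and capillary electrophoresis; gain of signal versus DMSO.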

[9] = biological target: zebrafish Thyroid Hormone Receptor alpha (TRa), thraa (gene 30670) (UniProt Q98867); test: ATG_zfTRa_XSP1: Attagene TRANS-FACTORIAL Multi-Species (XSP1) HepG2 Assay for zebrafish Thyroid Hormone Receptor alpha (TRa) (AID 2283807)
Sequence of zebrafish Thyroid Hormone Receptor alpha (TRa), thraa (gene 30670) (Q98867 whole entry, looked up, the tested form may be a part): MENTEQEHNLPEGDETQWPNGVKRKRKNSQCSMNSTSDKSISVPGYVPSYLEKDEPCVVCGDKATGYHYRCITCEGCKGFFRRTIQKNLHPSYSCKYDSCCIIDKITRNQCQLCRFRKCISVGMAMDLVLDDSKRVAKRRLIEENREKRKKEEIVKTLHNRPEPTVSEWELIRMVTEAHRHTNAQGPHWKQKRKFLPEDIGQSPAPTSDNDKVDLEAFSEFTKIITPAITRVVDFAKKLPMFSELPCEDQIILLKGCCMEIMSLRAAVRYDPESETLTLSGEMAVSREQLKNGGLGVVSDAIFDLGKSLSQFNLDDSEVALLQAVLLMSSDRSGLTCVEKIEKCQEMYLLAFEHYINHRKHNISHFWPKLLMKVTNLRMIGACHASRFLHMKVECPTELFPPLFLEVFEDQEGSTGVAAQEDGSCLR
Summary of the method: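 HepG2 cells transiently transfected with GAL4-UAS reporter units including a zebrafish TRa–Gal4 chimera, dosed 24 h with 3 nM 6-alpha-fluorotestosterone present. Reporter mRNA quantified by RT-PCR and capillary electrophoresis; gain versus DMSO.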

[10] = biological target: zebrafish Thyroid Hormone Receptor beta (TRb), thrb (gene 30607) (UniProt Q9PVE4); test: ATG_zfTRb_XSP1: Attagene TRANS-FACTORIAL Multi-Species (XSP1) HepG2 Assay for zebrafish Thyroid Hormone Receptor beta (TRb) (AID 2283809)
Sequence of zebrafish Thyroid Hormone Receptor beta (TRb), thrb (gene 30607) (Q9PVE4 whole entry, looked up, the tested form may be a part): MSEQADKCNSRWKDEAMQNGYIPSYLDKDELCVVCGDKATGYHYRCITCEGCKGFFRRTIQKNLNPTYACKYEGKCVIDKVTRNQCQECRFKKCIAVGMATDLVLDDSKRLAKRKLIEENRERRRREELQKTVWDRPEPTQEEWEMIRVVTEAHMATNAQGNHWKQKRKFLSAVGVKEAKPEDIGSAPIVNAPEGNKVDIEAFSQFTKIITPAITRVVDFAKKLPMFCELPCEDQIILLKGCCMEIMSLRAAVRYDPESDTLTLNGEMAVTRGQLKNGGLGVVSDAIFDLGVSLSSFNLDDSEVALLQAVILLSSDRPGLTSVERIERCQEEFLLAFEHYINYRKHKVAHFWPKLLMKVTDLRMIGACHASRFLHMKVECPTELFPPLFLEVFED
Summary of the method: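 HepG2 cells transiently transfected with multiplexed GAL4-UAS reporter units expressing chimeric zebrafish TRb–Gal4. Dosed 24 h with 3 nM 6-alpha-fluorotestosterone present; reporter mRNA measured by RT-PCR, HpaI digestion and capillary electrophoresis; gain of signal versus DMSO.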

[11] = ATG_XTT_Cytotoxicity_XSP1: Cytotoxicity Assessment in the Attagene TRANS-FACTORIAL Multi-Species (XSP1) HepG2 Assay (AID 2283810)
Summary of the method: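 XTT viability readout taken at 24 hours post-dosing in HepG2 liver cells co-treated with 3 nM 6-alpha-fluorotestosterone. Signal loss relative to DMSO controls reflects cytotoxicity.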

[12] = ATG_M_06_XSP2: Attagene TRANS-FACTORIAL Multi-Species (XSP2) HepG2 Assay for M06 Transcription Factor (Internal Marker) (AID 2283811);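 further: internal background marker reporter mRNA measured by RT-PCR and capillary electrophoresis; hits are increases in signal above the DMSO baseline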
Summary of the method: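 HepG2, multiplexed reporter transfection; 24 h dosing; AR stimulated with 3 nM 6-alpha-fluorotestosterone + 1.5 nM norgestrel; RNA → RT-PCR → 6-FAM primer extension → HpaI → CE. Positive direction vs DMSO.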

[13] = test system: turtle Androgen Receptor (AR), gene 101947425; test: ATG_trAR_XSP2: Attagene TRANS-FACTORIAL Multi-Species (XSP2) HepG2 Assay for turtle Androgen Receptor (AR) (AID 2283815)
Summary of the method: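 HepG2 cells transiently transfected with GAL4-UAS reporter units for chimeric NR-Gal4 receptors; 24 h dosing in presence of 3 nM 6-alpha-fluorotestosterone and 1.5 nM norgestrel. Reporter mRNA by RT-PCR and capillary electrophoresis, gain of signal versus DMSO.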

## CC1(C)NC(=O)N(c2ccc([N+](=O)[O-])c(C(F)(F)F)c2)C1=O
[1]
  outcome: inactive
[2]
  outcome: inactive
[3]
  outcome: inactive
[4]
  outcome: inactive
[5]
  AC50: 43000 nM (active)
  outcome: inactive
[6]
  outcome: inactive

## C[C@]12CC[C@@H]3c4ccc(O)cc4CC[C@H]3[C@@H]1CCC2=O
[7]
  outcome: inactive
[8]
  outcome: inactive
[9]
  outcome: inactive
[10]
  outcome: inactive
[11]
  outcome: inactive
[12]
  outcome: inactive
[1]
  AC50: 5.33 nM (active)
[4]
  AC50: 10.5 nM (active)
[5]
  AC50: 4.28 nM (active)
[6]
  AC50: 10.3 nM (active)

## CC/C(=C(/CC)c1ccc(O)cc1)c1ccc(O)cc1
[7]
  outcome: inactive
[8]
  outcome: inactive
[9]
  outcome: inactive
[10]
  outcome: inactive
[11]
  outcome: inactive
[12]
  outcome: inactive
[1]
  AC50: 0.138 nM (active)
[4]
  AC50: 1.41 nM (active)
[5]
  AC50: 0.0727 nM (active)
[6]
  AC50: 0.243 nM (active)

## O=c1c(-c2ccc(O)cc2)coc2cc(O)cc(O)c12
[12]
  outcome: inactive
[1]
  AC50: 213 nM (active) and 25.4 nM (active)
[3]
  outcome: inactive
[13]
  outcome: inactive
[5]
  AC50: 467 nM (active) and 29.3 nM (active)
[6]
  AC50: 41.6 nM (active) and 4.15 nM (active)

Source: PubChem BioAssay (EPA / NIEHS)
